Structures are written as SMILES. About 290 (22%) of roughly 1,300 compounds were called active. The full list was thinned out, with actives kept by preference. A number with no mark means an inactive call.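 How the source made its calls: active means inhibition above the mean of all tested compounds plus 3 SD (cut at about 19% in these data); inactive means the rest.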

The assay has as its system VIM-2 metallo-beta-lactamase (Pseudomonas aeruginosa). In words: VIM-2 inhibitors in FRET format, confirmation, artefact control for selective VIM-2 inhibitor project, biochemical, epi-absorbance artifact exclusion (AID 1857).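 Further: 0% = VIM-2 plus DMSO and 100% = no enzyme wells.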 Particulars: purified VIM-2, CCF2 FRET substrate hydrolysis; at 5.6 µM; hits give high values.
Broadly, the inhibition is the drop in the measured response relative to a control, in per cent. Consider `Cc1cc(OCc2cc(C(=O)O)oc2C)c2c3c(c(=O)oc2c1)CCCC3`, for which the inhibition is 80.6% (active). In the case of `Cc1cc(=O)oc2c(C)c(OCC(=O)N3CCN(Cc4ccc5c(c4)OCO5)CC3)ccc12`, the inhibition was -0.88%.

For the origin of these results see PubChem BioAssay AID1857 (The Scripps Research Institute Molecular Screening Center, 2009).
